PubChem BioAssay (NCI)
The panel holds about 83,000 compounds, 20% with a hit somewhere; the sample as a whole holds those more often.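 Testing used 96-well plates and a 48-hour single-concentration exposure. Example: -40 means 40% of the starting cells died.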 A number with no mark means an inactive call. Activity calls are given as the source filed them. Rule for the calls: active = growth percent below 10; inactive = the rest.

Key:
Assay in all cases: NCI-60 one-dose screen, 48 h (100 = growth as untreated, 0 = no growth, -100 = all killed)
Conditions in all cases: 10 µM unless noted
NCI-H23 lung = test system: NCI-H23 lung
NCI-H226 lung = test system: NCI-H226 lung
HOP-62 NSCLC = test system: HOP-62 NSCLC
NCI-H460 lung = test system: NCI-H460 lung
HOP-92 NSCLC = test system: HOP-92 NSCLC
NCI-H522 lung = test system: NCI-H522 lung
A549/ATCC NSCLC = test system: A549/ATCC NSCLC
786-0 renal = test system: 786-0 renal
COLO 205 colon = test system: COLO 205 colon
DU-145 prostate = test system: DU-145 prostate
K-562 leukemia = test system: K-562 leukemia
MALME-3M melanoma = test system: MALME-3M melanoma
MDA-MB-231 breast = test system: MDA-MB-231 breast
RXF 393 renal = test system: RXF 393 renal
SF-268 CNS = test system: SF-268 CNS
SF-295 CNS = test system: SF-295 CNS
SF-539 CNS = test system: SF-539 CNS
UACC-257 melanoma = test system: UACC-257 melanoma
M14 melanoma = test system: M14 melanoma
NCI-H322M lung = test system: NCI-H322M lung

Row | SMILES | growth (NCI-H23 lung) [%] | growth (NCI-H226 lung) | growth (HOP-62 NSCLC) | growth (NCI-H460 lung) | growth (HOP-92 NSCLC) | growth (NCI-H522 lung) | growth (A549/ATCC NSCLC) | growth (786-0 renal) | growth (COLO 205 colon) | growth (DU-145 prostate) | growth (K-562 leukemia) [%] | growth (MALME-3M melanoma) [%] | growth (MDA-MB-231 breast) | growth (RXF 393 renal) | growth (SF-268 CNS) [%] | growth (SF-295 CNS) | growth (SF-539 CNS) | growth (UACC-257 melanoma) [%] | growth (M14 melanoma) | growth (NCI-H322M lung) [%]
1 | COc1cc(-c2nc(SCCC(C)C)nc(N3CCOCC3)c2C#N)cc(OC)c1OC | 74.2 | 106% | 28.6% | 12.2% | 81.9% | 65.8% | 22.4% | 66% | 63.8% | 41.6% | 74.5 | 92.3 | 68.5% | 101% | 40.3 | 98.9% | 55.5% | 95.8 | 96% | –
2 | COc1cc2c(c(OC)c1OC)C(=O)N[C@@H]1[C@@H](O)[C@@H](O)[C@H](O)C[C@@H]21 | 106 | 102% | 102% | 110% | 91.4% | 97.7% | 98.4% | 94.9% | 108% | 110% | 96.6 | 108 | 106% | 102% | 103 | 98.3% | 100% | 100 | 98.5% | –
3 | CC1(C)CC2=C3C=C[C@@H]4[C@@]5(C)CC[C@H](O)C(C)(C)[C@@H]5CC[C@@]4(C)[C@]3(C)CC[C@@]2(C(=O)O)CC1=O | 41.2 | 32.3% | 50.9% | 63.2% | -5.32% (active) | 51.2% | – | 21.1% | 67% | 84.1% | 57.5 | 15.9 | 40.4% | 21.8% | 35.4 | 47.3% | 60% | 20.9 | 30.3% | 55.1
4 | COc1cccc(/C=C/C(=O)c2cc3c(N)c(C(=O)Nc4cccc(Cl)c4C)sc3nc2C)c1 | 20.4 | -23.6% (active) | -24.1% (active) | -23.5% (active) | 20.3% | -69.7% (active) | 3.76% (active) | -43.8% (active) | -27.1% (active) | 4.37% (active) | 11 | 14.7 | -26.5% (active) | -71% (active) | 10.1 | 5.12% (active) | -36% (active) | 57.4 | -28.4% (active) | –
5 | O=C(CCCCCCCCC(=O)N/N=C\c1cc(Cl)ccc1O)N/N=C\c1cc(Cl)ccc1O | 47.9 | 15.4% | 30.7% | 7.22% (active) | 47.6% | 34.3% | 38.2% | 16.3% | 36.9% | 30.5% | 23.7 | 37.6 | 37% | 46.7% | 28.3 | 21.9% | 15.6% | 23.6 | 17.7% | –
6 | CC1=C(C(=O)n2c3ccccc3c3ccccc32)C(c2cccc([N+](=O)[O-])c2)C(C(=O)n2c3ccccc3c3ccccc32)=C(C)N1 | 91.9 | 96.9% | 102% | 102% | 93.8% | 101% | – | 103% | 108% | 103% | 95.8 | 88.9 | 85% | 111% | 89.3 | 102% | 98.6% | 106 | 100% | –
7 | N#Cc1nc(-c2ccc(F)cc2)oc1S(=O)(=O)N1CCN(c2ccc(F)cc2)CC1 | 72.8 | 91.7% | 109% | 102% | 123% | 43.5% | 104% | 100% | 86.7% | 102% | 17.6 | 104 | 92% | 95.3% | 106 | 106% | 101% | 97.9 | 88.2% | –
8 | C#CCOc1ccc2ncnc(Nc3cccc(NC(=O)CCl)c3)c2c1 | 73.5 | 88.3% | 93.2% | 49.2% | 85% | 38.9% | – | 72.6% | 96.7% | 74% | 55.2 | 71.9 | 73.7% | 79.6% | 60.6 | 106% | 84.4% | 80.3 | 77.1% | 92.1
